# BoNT-A LC inh2 – BoNT/A light chain protease inhibitors, primary screen, biochemical, flow cytometry, MLPCN library; Botulinum neurotoxin type A light chain protease (Clostridium botulinum A str. ATCC 3502); multiplex microsphere protease substrate cleavage; inhibition, % at 10 µM; hit rate 0.17% among 360,000; further: plate controls were buffer without enzyme for full effect and enzyme alone for no effect
# BoNT-F LC inh – BoNT/F light chain protease inhibitors, primary screen, biochemical, flow cytometry, MLPCN library; Botulinum neurotoxin type F light chain protease (Clostridium botulinum); Multiplex microsphere protease cleavage assay; inhibition, % at 10 µM; hit rate 0.22% among 360,000; in the data active means inhibition above about 35%, passing the limit was not always enough; inconclusive means no clear call, values can overlap the other calls; further: plate controls were buffer without enzyme for full effect and enzyme alone for no effect
# Autofluor counter – counter-screen for toxin protease inhibitors: compound fluorescence; fluorescence intensity (no concentration beside the values); AID 624483; compound autofluorescence counterscreen, microsphere flow cytometry; stronger effect = higher value; hit rate 3.1% among 360,000; in the data active means fluorescence intensity above about 16000; inconclusive means no clear call, values can overlap the other calls
# SARS 3CLpro inh – SARS-CoV 3CLpro protease inhibitors, primary screen, biochemical, quenched FRET | Replicase polyprotein 1ab (Severe acute respiratory syndrome coronavirus), P0C6X7 | recombinant SARS-CoV 3CLpro, quenched FRET peptide cleavage | inhibition, % at 6 µM | hit rate 0.14% among 290,000; in the data active means inhibition above about 12%
# VHR inh abs – VHR1 phosphatase inhibitors, primary screen, biochemical, absorbance, uHTS. Dual specificity protein phosphatase 3 (Homo sapiens), P51452. recombinant VHR phosphatase, pNPP absorbance. inhibition, % at 13.3 µM. hit rate 0.52% among 290,000. AID 1654, 2009; in the data active means inhibition above about 50%
# Target sequence (P51452 whole entry, looked up): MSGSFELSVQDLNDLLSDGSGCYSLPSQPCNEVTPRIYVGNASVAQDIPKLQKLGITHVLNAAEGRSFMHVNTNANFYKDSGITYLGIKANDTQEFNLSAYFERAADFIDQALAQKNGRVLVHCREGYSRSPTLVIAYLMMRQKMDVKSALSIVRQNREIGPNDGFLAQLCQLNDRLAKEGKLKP
# Anthrax LF inh2 – Bacillus anthracis LF protease inhibitors, primary screen, biochemical, multiplex microsphere, MLPCN library; hit rate 0.12% among 360,000; AID 588501, 2011; Lethal factor (Bacillus anthracis), P15917; multiplex microsphere protease cleavage assay; inhibition, % at 10 µM; further: plate controls were buffer without enzyme for full effect and enzyme alone for no effect
# An asterisk follows results filed as active; ? = inconclusive; nt = no result given; ! = not confirmed by another sample. In the library only some 3.9% were active in any assay of this set; here they are far more common. Unless noted, no stated cut-off is given here; in the data, active means inhibition above about 30%; inconclusive means no clear call, values can overlap the other calls; inactive means below that.
SMILES,BoNT-A LC inh2,BoNT-F LC inh,Autofluor counter,SARS 3CLpro inh,VHR inh abs,Anthrax LF inh2
CCOC(=O)c1cnc(-n2nc(C)cc2C)nc1Nc1ccccc1OC,nt,nt,nt,0,10,nt
Cc1ccc2nc(N3CCN(S(=O)(=O)c4ccc(C)c(Cl)c4)CC3)c(C#N)cc2c1,?,12,21608*,-2,18,13
Cc1cccc(NC(=O)CSc2nnc(-c3ccc(S(=O)(=O)N4CCOCC4)cc3)n2C)c1,0,-2,16637*,-1,15,-6
CC1(C(=O)O)CCC(C(=O)NC2CCCCC2)C1(C)C (stereo not drawn),1,13,5706,-1,20,1
CCC(=O)Nc1ccc(Oc2ccc3c(c2)C(=O)N(c2ccc(O)cc2)C3=O)cc1,?,1,21982*,2,23,0
CCC(C)[C@H](NC(=O)NC1CCN(Cc2ccccc2)CC1)C(=O)OC (stereo partly drawn),2,3,22325*,-1,24,2
CSc1nc2ccc(S(=O)(=O)N(C)C)cc2s1,?,-2,20777*,-2,-17,-3
CN(C)/C=N/c1c(C(=O)NCc2ccccc2)nnn1Cc1ccccc1,8,12,18876*,6,37,2
Cc1cc(C)c(C)c(OCCNCc2ccccc2)c1,1,?,4352,1,52*,0
O=C(NC(C(=O)N/N=C/c1cc([N+](=O)[O-])ccc1O)c1n[nH]c(=O)c2ccccc12)c1ccccc1 (stereo not drawn),3,3,3734,9,1,4
CCOc1ccccc1C(=O)N1CCN(c2cccc(Cl)c2)CC1,1,-2,20455*,6,12,-1
CSCCC(NC(=O)OC(C)(C)C)C(=O)NC(C(=O)NC(CC(C)C)C(N)=O)C(C)C (stereo not drawn),2,72*,9295,0,15,11
CCOC(=O)CSc1nnc(CNC(=O)c2cc(OCC)c(OCC)c(OCC)c2)n1C,0,-1,23875*,-1,11,2
O=C(COc1ccc(S(=O)(=O)NCc2ccccc2)cc1Cl)NCc1ccncc1,0,-2,6416,0,7,-1
O=C(c1ccc(Cl)cc1)N1CCc2ccccc21,3,5,2995,-3,56*,13
CCc1nnc(NC(=O)CSc2nc3ccccc3s2)s1,1,-8,3429,-3,10,-2
CCOC(=O)c1ccc(N2C(=O)CC(N3CCCC(C)C3)C2=O)cc1 (stereo not drawn),-5,-8,25079*,3,3,-1
CC(=O)N[C@@H](Cc1c[nH]c2ccccc12)C(=O)OCC(=O)Nc1ccc2c(c1)OCO2,0,-8,4509,nt,nt,-2
O=C(C1CC(c2ccc(F)cc2)=NO1)N1CCCCC1 (stereo not drawn),0,1,22237*,-6,13,-1
CCOP(=O)(c1ccc(N(C)C)cc1)C(O)c1ccccc1OC (stereo not drawn),?,5,18542*,2,-1,-12
Cc1ccccc1C(O)c1ccncc1 (stereo not drawn),3,4,19164*,-1,35,-1
CCCCNC(=O)c1ccc(CNc2c(N3CCC(C(=O)OCC)CC3)c(=O)c2=O)cc1,0,-4,23374*!,-2,18,-4
COc1cc(C(=O)Nc2cc(-c3cn4cccnc4n3)ccc2C)cc(OC)c1OC,0,-2,4553,-1,19,-2
CCOC(=O)CC(=O)CSc1ccc2nnc(-c3cccc(F)c3)n2n1,?,-4,16650*,1,11,2
Cc1cc(C(=O)NNC(=O)C(C)(C)Oc2ccc(Cl)cc2)c(C)o1,3,17,4733,nt,nt,1
SMILES,BoNT-A LC inh2,BoNT-F LC inh,Autofluor counter,SARS 3CLpro inh,VHR inh abs,Anthrax LF inh2
COC(=O)C1=C(C)N(CCc2ccc(OC)cc2)C(=O)C1,0,-4,2063,1,3,-1
COc1cc(C(=O)OCC(=O)NC(=O)NC2CCCCC2)cc(Cl)c1OC,3,2,?,nt,nt,-2
O=C(COc1ccc(S(=O)(=O)N2CCCC2)cc1)Nc1ccc(F)cc1,0,5,3933,-3,3,-2
CCC1CN(C(=O)NCc2ccc(F)cc2)c2cc(Cl)ccc2O1 (stereo not drawn),0,-24,3647,3,57*,-1
O=C(CN1C(=O)C(=O)N(Cc2ccccc2)C1=O)Nc1ccc(F)c(Cl)c1,0,3,3408,2,11,-6
CC(C)c1ccccc1NC(=O)Nc1nnc([C@H]2C[C@H](O)[C@@H](CO)O2)s1,0,-2,3855,nt,nt,-4
Cn1c(=O)oc2cc(S(=O)(=O)NCCC(=O)NCCc3ccc(Cl)cc3)ccc21,2,1,19293*,-11,-9,-9
O=C(Nc1ccccc1)c1ccc(F)c(S(=O)(=O)N2CCOCC2)c1,1,14,9370,3,23,0
O=C(Nc1ccc(C(=O)N2CCC(N3CCOCC3)CC2)cc1)c1ccc(Br)o1,0,-4,3485,nt,nt,2
Clc1ccccc1CSc1nnc(-c2ccncc2)o1,0,0,6055,4,30,1
CCCCn1nnnc1C(c1cc2ccccc2o1)N1CCN(c2cc(C)nc3ccccc23)CC1 (stereo not drawn),1,0,6079,nt,nt,-1
CCOC(=O)CSc1nnc(NC(=O)c2cccc(S(=O)(=O)N3CCCCCC3)c2)s1,0,0,24044*,5,19,-1
COC(=O)[C@H](Cc1ccccc1)NC(=O)Cn1cnc2c(NCc3ccccc3)ncnc21,0,-3,3081,nt,nt,-9
CS(=O)(=O)NCCSCc1c(F)cccc1Cl,0,-2,2553,-6,10,1
CCN1CCN(S(=O)(=O)c2cc(OC)ccc2OC)CC1,0,-3,24223*,-2,-10,-1
CCN(Cc1cc(=O)n2ccsc2n1)c1cccc2ccccc12,0,-1,2822,-1,-5,2
COc1ccc(CCNC(=O)CN2C(=O)c3cccc4cccc(c34)C2=O)cc1OC,1,4,2258,4,27,-1
Cc1cc(C(=O)N/N=C/c2ccc(-c3cccc(Cl)c3Cl)o2)n[nH]1,0,3,2124,-2,51*,0
COC(=O)Cn1cnc2c(C#N)c3n(c2c1=O)CCCCC3,0,0,23066*,-1,-10,1
COc1ccc(C(CNC(=O)c2cccc(S(=O)(=O)Nc3ccccc3OC)c2)N2CCCCC2)cc1 (stereo not drawn),-3,5,7054,nt,nt,-3

# Compound activity from PubChem BioAssay.
